Source: paper PMC5540273 (PLoS ONE, 2017)

How the values were obtained:
Conditions in all cases: concentration: 1 μM, replicates: in singlicate; n = 1
PLK2 = system: PLK2
PLK3 = system: PLK3
PLK4 = system: PLK4
PRKCD = system: PRKCD
PRKCE = system: PRKCE
PRKCH = system: PRKCH
PRKCI = system: PRKCI
PRKCQ = system: PRKCQ
PRKD1 = system: PRKD1
PRKD2 = system: PRKD2
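Also: KINOMEscan kinase panel screen.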

Compound | %Inh (PLK2) [%] | %Inh (PLK3) [%] | %Inh (PLK4) [%] | %Inh (PRKCD) [%] | %Inh (PRKCE) [%] | %Inh (PRKCH) [%] | %Inh (PRKCI) [%] | %Inh (PRKCQ) [%] | %Inh (PRKD1) [%] | %Inh (PRKD2) [%]
Cl.Cl.NCC(NC(=O)c1cc(-c2ccccc2)c(-c2ccnc3[nH]ccc23)s1)c1ccccc1 (centres unmarked) [GSK1321561] | 30 | 0 | 4 | 98 | 69 | 86 | 37 | 49 | 38 | 8
Cc1occc1-c1ncc(OC[C@@H](N)Cc2c[nH]c3ccccc23)cc1-c1ccc2[nH]nc(C)c2c1.O=C(O)C(F)(F)F [GSK682037] | 0 | 0 | 0 | 100 | 99.8 | 97.5 | 28 | 97.7 | 90 | 99.6
Cc1ccc(S(=O)(=O)Nc2ccc(Nc3nccc(Nc4cccc5[nH]ncc45)n3)cc2)cc1 [GSK581271] | 0 | 0 | 1 | 0 | 0 | 0 | 7 | 0 | 0 | 0
NCCCC(NC(=O)c1cc(Br)c(-c2ccnc3[nH]ccc23)s1)c1ccccc1.O=C(O)C(F)(F)F.O=C(O)C(F)(F)F (centres unmarked) [GSK1287544] | 14 | 0 | 0 | 95.6 | 92.5 | 94.7 | 31 | 75 | 29 | 36
CNC(=O)c1ccccc1Nc1nc(Nc2ccc(N3CCOCC3)cc2)ncc1Cl.Cl [GSK1576028] | 81 | 85 | 100 | 24 | 64 | 0 | 11 | 84 | 0 | 17
CC(=O)Nc1nc2cnc(Nc3cc(NC(=O)c4cccc(C5(C#N)CC5)c4Cl)ccc3C)nc2s1 | 4 | 0 | 0 | 29 | 0 | 0 | 0 | 39 | 0 | 4
CC(C)(C)c1ccc2nccc(Nc3cccc(O)c3)c2c1 [GW856795] | 0 | 0 | 7 | 0 | 22 | 0 | 0 | 0 | 9 | 6
COc1cccc(-c2ccc3c(NC(=O)C4CC4)n[nH]c3n2)c1 [SB-710903] | 0 | 0 | 6 | 0 | 23 | 10 | 11 | 0 | 0 | 0
COc1cc(Nc2nccc(N3CCC(NC(=O)Nc4cccc(C(C)=O)c4)C3)n2)cc(OC)c1OC (centres unmarked) [GSK1379753] | 0 | 0 | 54 | 5 | 0 | 0 | 25 | 0 | 0 | 0
Cc1cccc(NC(=O)Nc2ccc(Oc3ncnc4ccn(C)c34)cc2)c1 | 0 | 3 | 0 | 0 | 7 | 0 | 0 | 0 | 0 | 0
CN(c1ccc(NC(=O)Nc2cc(C(F)(F)F)ccc2F)cc1)c1ccnc(Nc2ccc(S(N)(=O)=O)cc2)n1 [GW809893] | 54 | 56 | 97.6 | 0 | 0 | 0 | 29 | 9 | 0 | 10
CCn1c(-c2nonc2N)nc2c(C#CC(C)(C)O)nc(OC[C@H](N)c3ccccc3)cc21 [GSK943949] | 0 | 0 | 19 | 96.2 | 75 | 97.9 | 20 | 82 | 7 | 17
Cn1cc(-c2ccc3c(c2)CCN3C(=O)Cc2cccc(F)c2)c2c(N)ncnc21 [GSK2603358] | 0 | 6 | 0 | 0 | 14 | 24 | 30 | 0 | 0 | 0
c1ccc(-c2n[nH]cc2Nc2ccnc3ccccc23)nc1 [GW694077] | 0 | 0 | 48 | 0 | 22 | 0 | 48 | 0 | 91.8 | 96.2
Nc1ncc(-c2ccc3nccc(-c4ccncc4)c3c2)cc1S(=O)(=O)N1CCOCC1 [GSK1627798] | 0 | 0 | 0 | 0 | 9 | 18 | 9 | 0 | 0 | 3
Fc1ccc(-c2ncn(C3CCNCC3)c2-c2ccnc(Oc3ccc(-c4ccccc4)cc3)n2)cc1 [SB-245391] | 28 | 17 | 27 | 32 | 40 | 0 | 54 | 0 | 0 | 0
O=C(Nc1cccc(-c2nn3ncccc3c2-c2ccnc(Nc3ccccc3)n2)c1)c1c(F)cccc1F [GSK198271] | 55 | 82 | 1 | 0 | 8 | 16 | 9 | 48 | 27 | 20
O=c1[nH]cc(-c2ccc(N3CCOCC3)cc2)c2sc(-c3cn[nH]c3)cc12 [GSK2276055] | 18 | 0 | 17 | 0 | 0 | 0 | 17 | 21 | 0 | 30
O=C(Nc1cccc(-c2nn3ccccc3c2-c2ccnc(Nc3cccc(C(F)(F)F)c3)n2)c1)c1c(F)cccc1F [GSK292658] | 0 | 0 | 3 | 0 | 0 | 17 | 9 | 20 | 0 | 0
O=C(Nc1n[nH]c2nc(-c3ccc(O)cc3)ccc12)C1CC1 [SB-710363] | 10 | 0 | 30 | 37 | 45 | 19 | 0 | 16 | 0 | 0
Nc1ncnc2c1nc(-c1ccccc1)n2-c1ccccc1 [SKF-97293] | 38 | 16 | 26 | 14 | 35 | 9 | 13 | 0 | 5 | 0
COc1cccc(NC(=O)NC2CCN(c3ccnc(Nc4cc(OC)c(OC)c(OC)c4)n3)C2)c1 (centres unmarked) [GSK1379763] | 0 | 12 | 48 | 0 | 14 | 0 | 0 | 0 | 0 | 0
Nc1ncc(-c2cccnc2)c2scc(-c3ccc4c(c3)CCN4C(=O)Cc3ccccc3)c12 [GSK683281] | 0 | 0 | 15 | 25 | 0 | 33 | 33 | 14 | 23 | 73
CCS(=O)(=O)c1ccc(OC)c(Nc2nccc(-c3c(-c4cccc(NC(=O)c5c(F)cccc5F)c4)nn4ncccc34)n2)c1 [GSK326180] | 0 | 5 | 16 | 0 | 12 | 18 | 16 | 27 | 0 | 9
O=C(Nc1n[nH]c2cc(-c3ccoc3)ccc12)C1CC1 [SB-738481] | 3 | 12 | 10 | 4 | 12 | 0 | 0 | 0 | 0 | 0
CCc1ccc(-c2ccc3c(c2)-c2c(cnn2C)S(=O)(=O)N3C)cc1 | 4 | 2 | 14 | 0 | 17 | 0 | 2 | 23 | 0 | 14
COC(=O)Nc1nc2ccc(Oc3ccc(NC(=O)Nc4cc(C(F)(F)F)ccc4F)cc3)cc2n1C.Cl [GW692089] | 0 | 30 | 0 | 0 | 20 | 0 | 4 | 0 | 0 | 10
Nc1n[nH]c2cnc(-c3ccccc3)cc12 [SB-642124] | 49 | 43 | 1 | 17 | 24 | 38 | 4 | 45 | 5 | 4
CC(=O)N1CCN(c2ccc(Nc3nccc(-c4sc(C(C)C)nc4-c4cccc(NS(=O)(=O)c5cccc(Cl)c5)c4)n3)cn2)CC1 [GSK1660437] | 5 | 0 | 99.8 | 1 | 0 | 19 | 13 | 13 | 89 | 95.3
